Compounds with a hit are over-represented: about 13% of the library has one in this group of screens.
RAM network inh – inhibitors of the yeast RAM network, primary screen, dse1pr::URA3 reporter, 5-FOA selection | S. cerevisiae dse1pr::URA3 reporter, 5-FOA growth OD615, 2 d; analog-sensitive cbk1-as2 kinase mutant strain | inhibition, % at 50 µM | 190,000 compounds, 1.8% hits | AID 868, 2007;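 active = inhibition above a set limit, 3 SD over mean compound inhibition, cut at about 8.4% in these data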;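 also: 0% = DMSO-only wells with no growth and 100% = 10 µM 1-NA-PP1 full growth; inhibition rescues growth on 5-FOA so higher OD means more RAM inhibition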
WT yeast gro inh – growth inhibition of WT strain, primary screen, mitochondrial fusion inhibitor project, WT and mutant strains, chemical genetic. mitochondrial fusion phenotypic screen. inhibition, % at 10 µM. 190,000 compounds, 2.1% hits. AID 1362, 2008; in the data active = inhibition above about 58%; tested in S. cerevisiae
CHOP inh – inhibitors of CHOP promoter induction, primary screen, cell-based, unfolded protein response, luciferase reporter; CHO-K1 CHOP-promoter luciferase, tunicamycin-induced, 15-18 h; inhibition, % at 10 µM; 220,000 compounds, 3.8% hits;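 active = compounds that reduced the stress-induced luciferase reporter signal by more than about 70% of percent inhibition, limit read from the data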;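 also: 0% = tunicamycin plus vehicle and 100% = wells without tunicamycin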
L major viab – Leishmania major promastigote growth inhibition, primary screen; inhibition, % at 10 µM; 200,000 compounds, 9% hits; AID 1063, 2008; Leishmania major promastigotes, resazurin fluorescence viability; in the data active = inhibition above about 50%;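 also: promastigotes grown with compound for 44 hours at 28 °C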
* hit, by the source's call.

How did Brc1ccc(OCCOc2cccc3cccnc23)cc1 do in these assays?
RAM network inh: 1; WT yeast gro inh: 7; CHOP inh: -2; L major viab: -9

What do the screens show for `CC(=O)c1c(C)[nH]c(C(=O)OCC(=O)N2CCc3ccccc32)c1C`?
RAM network inh: 0; WT yeast gro inh: 7; CHOP inh: -8; L major viab: 2

How did Cc1noc2ncnc(Sc3ccccc3Cl)c12 do in these assays?
RAM network inh: 0; WT yeast gro inh: 99*; CHOP inh: -6; L major viab: 80*

What do the screens show for `O=S(=O)(NCCc1csc(-c2cccnc2)n1)c1cccs1`?
RAM network inh: 0; WT yeast gro inh: 9; CHOP inh: 16; L major viab: 0

What do the screens show for `CC(C)C[C@H](NC(=O)OC(C)(C)C)c1nnc(SCc2ccccc2)o1`?
RAM network inh: 4; WT yeast gro inh: 35; CHOP inh: 52; L major viab: 85*

Results for CC1CN(c2ccc([N+](=O)[O-])c(NCCOc3ccccc3)c2)CCN1 (stereo not given) ?
RAM network inh: 1; WT yeast gro inh: 7; CHOP inh: 3; L major viab: 100*

What do the screens show for `CCOc1cc(-c2c(C#N)c(N)nc3c2CCc2ccccc2-3)ccc1O`?
RAM network inh: 2; WT yeast gro inh: 43; CHOP inh: 78*; L major viab: 90*

How did O=C1CN(C(=O)/C=C/c2cccc(Cl)c2)c2ccccc2N1 do in these assays?
RAM network inh: 1; WT yeast gro inh: -1; CHOP inh: 38; L major viab: 6

Results for COc1ccccc1C(=O)Nc1sc(C(=O)N2CCCC2)c(C)c1C#N ?
RAM network inh: 8.5*; WT yeast gro inh: 1; CHOP inh: 3; L major viab: 4

What do the screens show for `CCS(=O)(=O)NCC(c1cccnc1)N1CCN(c2ccccc2OC)CC1` (stereo not given)?
RAM network inh: 0; WT yeast gro inh: 7; CHOP inh: 32; L major viab: 23

What do the screens show for `Nc1cccc(Nc2ccccc2)c1`?
RAM network inh: 1; WT yeast gro inh: -3; CHOP inh: 3; L major viab: -3

Results for CCOC(=O)c1cc(NC(=O)c2ccc(OC)cc2)c(=O)oc1-c1ccccc1 ?
RAM network inh: 11*; WT yeast gro inh: -3; CHOP inh: 12; L major viab: -4

How did CC(C)CCN1CCN(C2CCN(c3ccccc3)CC2)CC1CCO (stereo not given) do in these assays?
RAM network inh: 1; WT yeast gro inh: -15; CHOP inh: 11; L major viab: 89*

What do the screens show for `Cc1ccc(NC(=O)CN(C)C(=O)Cn2ncc(Cl)c(Cl)c2=O)cc1`?
RAM network inh: 2; WT yeast gro inh: -8; CHOP inh: -151; L major viab: 73*

What do the screens show for `Cc1ccc(C)c(N2CCN(C(=O)Cn3c(=O)[nH]c4ccsc4c3=O)CC2)c1`?
RAM network inh: -1; WT yeast gro inh: 41; CHOP inh: 23; L major viab: 2

What do the screens show for `Cc1c(NC(=S)NC(=O)c2cc3ccccc3o2)c(=O)n(-c2ccccc2)n1C`?
RAM network inh: 2; WT yeast gro inh: -7; CHOP inh: 16; L major viab: 53*

What do the screens show for `COc1ccc(N2CCN(C(=O)c3ccc(NS(=O)(=O)c4cccs4)cc3)CC2)cc1`?
RAM network inh: 6; WT yeast gro inh: 7; CHOP inh: 15; L major viab: 13

What do the screens show for `CCOc1ccc(S(=O)(=O)N2CCN(Cc3ccccc3)CC2)c2cccnc12`?
RAM network inh: 0; CHOP inh: 7; L major viab: 4

Results for CC(Sc1ccccc1)C(=O)NN=C1CCCCCC1 (stereo not given) ?
RAM network inh: 2; WT yeast gro inh: -1; CHOP inh: 28; L major viab: -1

What do the screens show for `Cc1csc(NC(=O)C2CCN(S(=O)(=O)c3ccccc3F)CC2)n1`?
RAM network inh: 1; WT yeast gro inh: -5; CHOP inh: -13; L major viab: 20

How did Cc1cc(NC(=O)c2cccc(Oc3ccccc3)c2)n[nH]1 do in these assays?
RAM network inh: 2; WT yeast gro inh: 20; CHOP inh: 6; L major viab: -10

Results for CCOC(=O)c1[nH]c(C)c(C(=O)OCC(=O)N2CCc3ccccc32)c1C ?
RAM network inh: 2; WT yeast gro inh: 2; CHOP inh: 46; L major viab: -5

What do the screens show for `CNC(=O)NC(=O)COC(=O)c1ccc(-n2c(C)ccc2C)cc1`?
RAM network inh: 2; WT yeast gro inh: -5; CHOP inh: 0; L major viab: -4

How did N#Cc1ccc(S(=O)(=O)N2CCc3[nH]c4ccc(F)cc4c3C2)cc1 do in these assays?
CHOP inh: -4

What do the screens show for `COc1ccc2nc(C)cc(SCC(=O)N/N=C/c3c(OC)ccc4ccccc34)c2c1`?
RAM network inh: 1; WT yeast gro inh: -22; CHOP inh: 30; L major viab: 71*

Results for COC(=O)c1ccc2c(=O)n(Cc3ccc(C(=O)NC4CCCC4)cc3)c(=S)[nH]c2c1 ?
RAM network inh: 4; WT yeast gro inh: 0; CHOP inh: 85*; L major viab: -5

What do the screens show for `O=C(CSc1c2c(nc3cc(Cl)ccc13)CCCC2)NCCN1CCOCC1`?
RAM network inh: 1; WT yeast gro inh: -4; CHOP inh: -29; L major viab: 59*

What do the screens show for `Cn1c(=O)[nH]c(=O)c2c1nc(Br)n2CCSc1ncccn1`?
RAM network inh: 3; WT yeast gro inh: 75*; CHOP inh: 1; L major viab: 0

Results for COCCn1c(SCC(=O)Nc2ccccc2C)nc2c(oc3ccccc32)c1=O ?
RAM network inh: 3; WT yeast gro inh: -5; CHOP inh: 79*; L major viab: 0

Results for N#CC1=C(N)OC2=C(C(=O)CCC2)C1c1ccccc1 (stereo not given) ?
RAM network inh: 2; WT yeast gro inh: -8; CHOP inh: -10; L major viab: 5

What do the screens show for `CCOc1ccc(-n2c(C)cc(C(=O)CCl)c2C)cc1`?
RAM network inh: 2; WT yeast gro inh: 1; CHOP inh: -427; L major viab: 100*

How did O=C(NCCc1c[nH]c2ccccc12)Nc1ccccc1 do in these assays?
RAM network inh: 0; WT yeast gro inh: 1; CHOP inh: 24; L major viab: 40

What do the screens show for `OC(COc1ccc2cc(Br)ccc2c1)CN1CCN(c2ccccn2)CC1` (stereo not given)?
RAM network inh: -1; WT yeast gro inh: 32; CHOP inh: 79*; L major viab: -1

Results for CCOC(=O)Cn1c(=O)oc2cc(S(=O)(=O)NC(C)c3ccccc3)ccc21 (stereo not given) ?
RAM network inh: 2; WT yeast gro inh: 10; CHOP inh: 8; L major viab: -4

What do the screens show for `COc1ccc(C)cc1N(C(=O)c1ccccc1F)c1nc2ccccc2s1`?
RAM network inh: 3; WT yeast gro inh: 0; CHOP inh: 4; L major viab: 12

Compound activity: PubChem, several laboratories
